# Test results reported in PubChem BioAssay (NCATS).
# Unmarked numbers belong to inactive results. Cut-off read from the data, not from the text of the source: active = potency below about 10 µM; inactive = the rest.
# Biological target: Lysosomal acid glucosylceramidase (Homo sapiens) (UniProt P04062)
# Assay: Glucocerebrosidase-p2 (AID 348)
# Details: purified GBA, blue fluorogenic substrate, 40 min
# From the text: Beta-glucocerebrosidase catalyzes the hydrolysis of beta-glucocerebroside to glucose and ceramide. The inherited deficiency of beta-glucocerebrosidase results in Gaucher disease, which is characterized by a wide variety of symptoms including hepatosplenomegaly, anemia, thrombocytopenia, bony lesions and bone marrow infiltration with characteristic storage cells, known as Gaucher cells. There are also forms of the disorder affecting the central nervous system. Patients with the same genotypes can manifest with diverse clinical presentations and it is believed that improper folding and trafficking of beta-glucocerbrosidase may contribute to the phenotypes observed.
# Low molecular weight molecules, acting as chaperones, may potentially restore trafficking of misfolded beta-glucocerebrosidase from the endoplasmic reticulum to the lysosomes, thereby enhancing functional lysosomal beta-glucocerebrosidase activity.
# Using normal beta-glucocerebrosidase, an assay was developed to screen for small molecule inhibitors that could potentially act as molecular chaperones on the mutant forms [developed with NIH investigator Dr. Ellen Sidransky#s laboratory]. Two pro-fluorescent substrates were chosen for two screens against a small molecule library. […]
# Blue fluorescence substrate assay: […]
# Read the plate in Viewlux plate reader (Ex=365(10) and Em=440(10)).
# Potency is the fitted concentration of half-maximal effect.
# Lysosomal acid glucosylceramidase (Homo sapiens), sequence (P04062 whole entry, looked up): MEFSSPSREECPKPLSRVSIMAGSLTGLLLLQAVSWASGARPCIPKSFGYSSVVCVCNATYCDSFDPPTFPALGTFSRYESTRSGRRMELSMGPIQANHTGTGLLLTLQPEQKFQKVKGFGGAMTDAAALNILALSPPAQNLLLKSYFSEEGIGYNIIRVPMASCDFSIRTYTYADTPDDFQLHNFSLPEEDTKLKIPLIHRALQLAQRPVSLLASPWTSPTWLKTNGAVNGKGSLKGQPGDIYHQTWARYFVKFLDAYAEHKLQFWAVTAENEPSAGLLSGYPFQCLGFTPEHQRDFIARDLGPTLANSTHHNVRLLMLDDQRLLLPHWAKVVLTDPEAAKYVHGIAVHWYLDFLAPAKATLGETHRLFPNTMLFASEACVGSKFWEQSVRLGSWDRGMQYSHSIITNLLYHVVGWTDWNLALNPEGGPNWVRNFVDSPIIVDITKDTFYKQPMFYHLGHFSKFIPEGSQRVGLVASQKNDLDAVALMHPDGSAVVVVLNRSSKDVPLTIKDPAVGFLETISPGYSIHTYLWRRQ
smiles,measurement,value
CN1CCN(CCCN2c3ccccc3Sc3ccc(C(F)(F)F)cc32)CC1,Potency,> 11.4 µM
